The source of these data is ChEMBL document CHEMBL4513216, “Probing the Open Global Health Chemical Diversity Library for Multistage-Active Starting Points for Next-Generation Antimalarials” (ACS Infect Dis, 2020).

Among all 68,000 compounds or so, about 2,700 (4%) showed an effect of 50% or more. Only a selection was taken, and strong results are over-represented in it overall.

The test system of this assay is Plasmodium berghei. As to the kind of experiment: Screen against P. berghei liver stage (PbLuc), transformed with Luciferase, at 2uM. Particulars: tested at 2 uM. Format: functional, HepG2.
In the case of `CC(C)CN(CC(O)c1ccc(F)cc1)C(=O)c1cc[nH]n1` (configuration not stated), the INHIBITION is given as 10.91%. The result for `N#Cc1ccccc1N1CCCN(C(=O)CCc2ccco2)CC1` reads 75.56%; that for `CN(CCOc1ccc(F)cc1)S(=O)(=O)c1cnn(C)c1`, -11.34%; that for `CC(C)c1noc(C(C)S(=O)(=O)Cc2nc(C3CC3)no2)n1` (configuration not stated), -17.22%. Regarding `Cn1cc(C(=O)NCc2cn3c(n2)CN(Cc2ccccn2)CC3)cn1`, the INHIBITION is on record as 53.98%. `CN1C[C@@H](N)C[C@H]1c1nc(-c2ccc3c(c2)OCO3)no1`: the INHIBITION is reported as 28.2%. For `COc1cccc(SCCCn2cnc3c(N)ncnc32)c1`, the INHIBITION came out at 52.19%. For the compound `CCN(CC)S(=O)(=O)N1CCCC(c2ncc3c(n2)CCN(C)C3)C1` (configuration not stated), the INHIBITION is on record as 3.38%. With `CC(=O)Nc1nc(C(=O)N2CCCC(n3cncn3)C2)cs1` (configuration not stated), the INHIBITION is 72.31%. Turning to `Cc1csc2c(=O)n3c(nc12)CCN(C(=O)c1ccnn1C)CC3`, the INHIBITION amounted to 19.07%.

As to `CCN1CCN(C(=O)C(C)n2cc(Br)cn2)CC1` (configuration not stated), the INHIBITION stood at 1.77%. On to `CC(C)N1CC[C@H]2[C@H](C[C@@H](Cn3cncn3)N2c2nccs2)C1`, for which the INHIBITION is reported as 27.61%.

Consider `c1cnn(CC2CCCN2c2ncnc3ccsc23)c1` (configuration not stated), for which the INHIBITION was determined as -16.42%. `CCCN(CC(F)F)c1cc(COC)nc2ncnn12`: the INHIBITION is reported as -6.73%. The result for `CCNc1nc(C)c(C(=O)N2CCC(C(O)Cc3ccccc3)CC2)s1` (configuration not stated) reads 15.73%; that for `CC(C)OC(=O)CNC(=O)Nc1ccc(-c2nc(C(C)C)no2)cc1`, -13.72%; that for `CC(C)COC[C@@H]1CC[C@H]2[C@H](CCN2C(=O)c2ccncc2F)O1`, 31.08%.

Turning to `CN(Cc1ccncc1)C1COC2(CCN(Cc3ccco3)CC2)C1` (configuration not stated), the INHIBITION was 45.36%.

For `CS(=O)(=O)NCCNC(=O)c1cnc(-c2ccccc2)nc1`, the INHIBITION is on record as 73.01%.

As to `COc1ccc(-c2cc3cccn(CC(=O)N4CCOCC4)c-3n2)cc1`, the INHIBITION was -16.87%.

In the case of `CC(=O)NCCc1cc(N2CCN(C(C)=O)CC2)nc(C2CC2)n1`, the INHIBITION was 51.61%.

As for `CCn1cc(CNC(=O)c2nn(CC)cc2Br)cn1`, the INHIBITION is on record as -26.13%. The value for `CCc1ccc(S(=O)(=O)N2CCCn3ncnc32)s1` was 13.38%; that for `CCOC(C)C(=O)NS(=O)(=O)c1cccc2cc(C)cnc12` (configuration not stated) was 9.27%; that for `COC(=O)c1ccc(C(=O)NS(=O)(=O)c2cncc(Br)c2)cc1` was -8.83%.

Take `CNC(=O)[C@@H]1[C@@H](c2ccccc2)CN2CCN(Cc3ccco3)C[C@H]12`: the INHIBITION is given as -0.14%. Consider `CCCS(=O)(=O)N[C@H]1CN(c2ncccc2C(N)=O)C[C@@H]1C(C)C`, for which the INHIBITION is -50.23%. As for `c1csc(-c2noc(CCCNC3CCc4ncnn4C3)n2)c1` (configuration not stated), the INHIBITION turned out to be -15.69%. In the case of `CN(C)CC(=O)N1C[C@H]2CCC[C@@]2(COc2ccccn2)C1`, the INHIBITION is 19.44%. In the case of `Cc1noc(C)c1CCC(=O)N1CCN(CCn2cncn2)CC1`, the INHIBITION was 33.75%. `CCC(CO)N(C/C(C)=C/c1ccco1)Cc1ccsc1` (configuration not stated): the INHIBITION is given as 5.85%. The value for `CO[C@H]1CCN(C(=O)c2cc(C)on2)C[C@@H]1Cc1ccccc1` was 59.5%; that for `CCC=C(C)C(=O)NCc1ccnc(OC2CCOCC2)c1` was 4.54%.

On to `CC(C)[C@H](Nc1nc(C2CCCC2)nc2c1cnn2C)C(N)=O`, for which the INHIBITION is recorded as 23.16%. Take `COc1ccc(OC)c(C2CCN(c3ccc4cc[nH]c4n3)C2)c1` (configuration not stated): the INHIBITION is listed as 29.98%. With `Cc1ccc(NC(=O)N2CCOC(C(N)=O)C2)cc1C(F)(F)F` (configuration not stated), the INHIBITION is given as 33.11%. The result for `NC(=O)NC(=O)C(c1ccccc1)N1CCN(Cc2ccccc2)CC1` (configuration not stated) reads 16.8%; that for `COc1cc(CN2CCC3(CC2)[C@H](O)C[C@@H]3OCCO)ccc1F`, -6.64%; that for `CCc1ncc2c(n1)CN(Cc1nnc(CC)o1)CC2`, 9.18%. As to `CN(C)C(=O)c1cn[nH]c1C1(C)CCN(c2ncccn2)CC1`, the INHIBITION is -16.2%. The result for `O=C(NCCN1CCOCC1)NCc1ncc(-c2ccccc2)o1` reads 24.89%.

With `CN(Cc1nc(Cc2ccccc2F)no1)CC1Cc2ccccc2O1` (configuration not stated), the INHIBITION turned out to be 60.9%. The value for `CC(NCC1CCN(CCO)CC1)c1cccc(Cl)c1` (configuration not stated) was 34.46%. For `COc1ccccc1Oc1ncccc1CNC(=O)[C@@H](N)[C@@H](C)O`, the INHIBITION was found to be -4.93%. The result for `O=C(Nc1cccnc1-n1cc(Cl)cn1)C1CC1` reads -43.89%.

Turning to `O=C(NCC(O)(c1cccs1)C1CC1)NC1CCCCC1` (configuration not stated), the INHIBITION was found to be -11.54%. The value for `COc1cc(C2(C(=O)N3CCN(CC(C)(C)O)CC3)CC2)ccc1C` was 17.48%; that for `COCCN(C)C(C(=O)O)c1ccc2ccccc2c1` (configuration not stated) was 10.75%.

`COCC(=O)N1CCN(C(C)=O)C[C@@H]1C(=O)OC`: the INHIBITION worked out at 23.53%.

For the compound `Nc1cc(CCC2CN(Cc3ccc4c(c3)OCCO4)CCO2)ccn1` (configuration not stated), the INHIBITION amounted to 23.87%. The result for `CCn1cnnc1CCNC(=O)CCNC(=O)c1ccccc1F` reads 52.98%; that for `c1cc2nccc(CC3CCCN(Cc4c[nH]cn4)CC3)c2cn1` (configuration not stated), -0.83%.

In the case of `CCN(CC)CCNC(=O)c1cnc(-c2ccccc2)nc1`, the INHIBITION is -16.21%. The value for `O=C(Nc1nccs1)C1CCCN1Cc1ccccn1` (configuration not stated) was 12.47%. The result for `O=C(O)c1nnn(-c2ccc(OC(F)(F)F)cc2)c1-c1ccncc1` reads 3.22%; that for `Cc1nc(NC(=O)c2c(-n3cnnn3)sc3c2CCCC3)sc1C`, 76.25%; that for `O=C(Cc1ccc(F)cc1)NCCNS(=O)(=O)C1CCCC1`, -36.61%. `COc1cc(C)c(NC(=O)NCCn2cccc2)cc1OC`: the INHIBITION is reported as 74.18%. `O=C1CC2(CCN(c3nncs3)C2)CN1c1ccccc1` (configuration not stated): the INHIBITION is on record as -5.44%. On to `Cc1cc(C)n(CC2CN(CCOc3ccc(C#N)cc3)CCO2)n1` (configuration not stated), for which the INHIBITION turned out to be 13.24%. Consider `Cc1ccc(-c2n[nH]cc2CNCCn2cccn2)o1`, for which the INHIBITION is listed as 7.85%. The result for `CC(C)N(C)CCCNC(=O)c1cnc(-c2ccccc2)nc1` reads 67.83%; that for `COCCNC(=O)Nc1ccc(-n2cncn2)c(F)c1`, 0.26%. Turning to `CCN(CC)CCCC(C)NC(=O)c1ccccc1-n1cccn1` (configuration not stated), the INHIBITION is recorded as 19.33%.

For the compound `Cc1nn(C)cc1C(=O)N1CCCN(C2Cc3ccccc3C2)CC1`, the INHIBITION is 19.12%. Turning to `CNc1cc(C2CCCNC2)nc(C)n1` (configuration not stated), the INHIBITION is given as -23.54%. The value for `Cc1cnn(CC2CCCN2C(=O)c2cccc(-n3ccc(C)n3)c2)c1` (configuration not stated) was 23.42%.
